Source: PubChem BioAssay
TEAD-YAP inh: TEAD-YAP interaction inhibition; HEK-TIYL cells, TEAD-Gal4/YAP UAS-luciferase luminescence; inhibition, % at 9.12 µM; 1.4% of 640,000 active; in the data active = inhibition above about 32%
MITF primary: inhibitors of human MITF | O75030 | AlphaScreen MITF homodimerization, bead proximity signal | inhibition, % at 2.6 µM | 0.91% of 650,000 active | AID 1259374; in the data active = inhibition above about 50%
FBW7 act: activators of human E3 ligase FBW7. Q969H0. AlphaScreen FBW7–phospho-cyclin E peptide binding, activator screen. normalized activity (activation), % at 26.1 µM. 0.13% of 650,000 active; in the data active = normalized activity above about 1.9%;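 note: purified mutant Fbw7 with reduced substrate affinity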
Target sequence (Q969H0 whole entry, looked up): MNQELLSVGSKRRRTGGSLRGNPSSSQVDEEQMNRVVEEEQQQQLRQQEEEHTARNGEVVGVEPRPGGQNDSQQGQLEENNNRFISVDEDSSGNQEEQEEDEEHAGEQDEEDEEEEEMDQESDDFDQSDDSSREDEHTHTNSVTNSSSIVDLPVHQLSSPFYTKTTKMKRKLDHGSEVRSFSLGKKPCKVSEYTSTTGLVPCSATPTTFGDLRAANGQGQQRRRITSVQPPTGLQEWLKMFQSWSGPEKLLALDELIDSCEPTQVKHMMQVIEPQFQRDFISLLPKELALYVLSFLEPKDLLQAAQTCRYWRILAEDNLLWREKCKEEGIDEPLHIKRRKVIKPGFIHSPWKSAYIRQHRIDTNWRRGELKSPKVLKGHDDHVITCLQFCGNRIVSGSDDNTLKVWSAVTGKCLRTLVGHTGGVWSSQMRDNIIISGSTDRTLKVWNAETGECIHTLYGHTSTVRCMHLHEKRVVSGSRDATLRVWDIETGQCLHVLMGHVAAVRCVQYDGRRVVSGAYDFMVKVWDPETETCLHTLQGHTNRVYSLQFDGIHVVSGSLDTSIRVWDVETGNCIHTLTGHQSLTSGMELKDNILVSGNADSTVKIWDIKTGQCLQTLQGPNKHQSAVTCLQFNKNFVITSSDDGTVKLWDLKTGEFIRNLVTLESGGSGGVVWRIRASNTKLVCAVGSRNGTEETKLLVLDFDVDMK
GPR151 ag: human GPR151 activation; Q8TDV0; PathHunter beta-arrestin GPR151 cells, luminescence; activation, % at 11.2 µM; 1% of 650,000 active; in the data active = activation above about 4.9%
GPR151 confirm: human GPR151 activation, confirmation screen | GPR151 PathHunter beta-arrestin cells, luminescence, 90 min; % of EA-reagent control over plate median | activation, % at 11.2 µM | 6,700 tested, under 10 active | shares compounds with GPR151 ag;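 active = mean percent activation across replicates above the confirmation screen cutoff of 4.91%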
GPR119 ag: activates human GPR119 in a GPR151 counter-screen; shares compounds with GPR151 ag; GPR119 PathHunter beta-arrestin cells, luminescence, 90 min; 0 = compound-well median, 100 = enzyme-acceptor control; activation, % at 11.2 µM; 0.3% of 6,700 active;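 active = mean percent activation in the counterscreen above 29.09%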;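 note: counterscreen on off-target GPR119 to flag nonselective hits from the GPR151 activator screen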
Each line names hits and unclear results; the compound was inactive in the other large screens (follow-up assays come after a bar, where shown); ! = a repeat was not active. A selection: hits, their analogues and other compounds. The true share with any hit is near 3.4%.

COc1cccc(-c2nc(C3CCCN3C(=O)CCCC(=O)O)n3ccccc23)c1 (stereo not drawn)	GPR151 ag 5.7 | GPR151 confirm inactive | GPR119 ag inactive
Cc1ccc(-c2nnc(-c3ccccc3C)o2)cc1	none
CC(=O)c1c(Cc2cccc(C(F)(F)F)c2)c[nH]c1C	none
COc1ccc(OC)c(N2CC(O)(c3ccc(OC)c(OC)c3)[N+]3=C2SCCC3)c1 (stereo not drawn)	GPR151 ag 5.4 | GPR151 confirm inactive | GPR119 ag inactive
CCN(CC)C(=O)C1CCCN(c2nc(NCCc3ccc(OC)cc3)c3ncn(C4CCCCC4)c3n2)C1 (stereo not drawn)	GPR151 ag 10 | GPR151 confirm inactive | GPR119 ag inactive
CCCNc1cc(C)nc(Nc2ccccc2)n1	GPR151 ag 14 | GPR151 confirm inactive | GPR119 ag inactive
COCCSc1nnc(-c2ccc(OC)cc2)n1C	none
CC(C)Oc1ccc(C(=O)Nc2ccnc3c2c(=O)n(C)c(=O)n3C)cc1	none
O=C(O)c1cc(NC(=O)c2ccc(Cl)cc2Cl)cc(C(=O)O)c1	none
CCOc1cc(/C=C(\C#N)C(=O)NC(N)=O)ccc1OCC(C)C	none
Cc1sc2nc(C(C)C)n3c(=O)n(CCN4CCCC4)nc3c2c1C	GPR151 ag 11 | GPR151 confirm inactive | GPR119 ag inactive
O=S(=O)(NC1CCCCCCC1)c1ccccc1	none
CCc1ccc(Nc2nc(N3CCCC3)nc(N3CCCC3)n2)cc1	GPR151 ag 4.9 | GPR151 confirm inactive | GPR119 ag inactive
Cc1cccc(NC(=O)NCc2noc3ccccc23)n1	GPR151 ag 5.6 | GPR151 confirm inactive | GPR119 ag inactive
Cc1ccc(OCC(=O)N/N=C\c2cccc([N+](=O)[O-])c2)c([N+](=O)[O-])c1	none
FC(F)(F)c1cccc(CNc2ncnc3nc(Nc4cnccn4)[nH]c23)c1	none
CCSc1ccccc1C(=O)NC(C)c1ccccc1 (stereo not drawn)	GPR151 ag 5.5 | GPR151 confirm inactive | GPR119 ag inactive
O=C(C1CCCCC1)N1CCOc2ccc(CN3CCN(Cc4ccccn4)CC3)cc2C1	GPR151 ag 5.0 | GPR151 confirm inactive | GPR119 ag inactive
O=C(COc1ccccc1)NC(=S)Nc1ccccn1	GPR151 ag 6.6 | GPR151 confirm inactive | GPR119 ag inactive
CCOc1ccc(-n2cc(-c3ccccc3)c3c(NCc4ccc5c(c4)OCO5)ncnc32)cc1	none
O=C(O)c1cc(S(=O)(=O)NNc2ccccc2)ccc1O	none
O=C(Nc1ccc(F)cc1)C1(c2cccs2)CCOCC1	none
CC(C(=O)O)c1ccc(CC2CCCC2=O)cc1 (stereo not drawn)	GPR151 ag 6.7! | GPR151 confirm inactive | GPR119 ag inactive
Cc1sc2ncnc(N/N=C/c3cccc([N+](=O)[O-])c3)c2c1C	none
CC(NC(=O)c1cc(-c2ccccc2Cl)nc2ccccc12)c1ccccc1 (stereo not drawn)	none
c1cncc(-c2noc(CCC3CCCC3)n2)c1	GPR151 ag 7.7 | GPR151 confirm inactive | GPR119 ag inactive
O=C(CCC1=NNC(=O)CC1)NCCN1Cc2ccccc2OC(c2ccccc2F)C1 (stereo not drawn)	none
COc1ccccc1N1CCN(C(=O)CS(=O)(=O)Cc2ccccc2)CC1	none
COC(=O)c1ccccc1NC(=O)CC(C)c1ccccc1 (stereo not drawn)	none
COc1ccccc1N1CCN(C(CNC(=O)C(C)(C)C)c2cccnc2)CC1 (stereo not drawn)	none
COCCn1c(=S)[nH]c2cc(C(=O)NCc3ccc(F)cc3)ccc2c1=O	none
CC1=C(C(=O)OCc2ccccc2)C(c2coc3ccccc3c2=O)C2=C(CC(c3cccs3)CC2=O)N1 (stereo not drawn)	none
COC(=O)c1c(NC(=O)c2ccco2)sc(C(=O)Nc2ccc(F)cc2)c1C	none
CC(C)(C)OC(=O)N1CCN(c2ccc(Oc3cc(Nc4ccccc4C(N)=O)c(C(F)(F)F)cn3)cc2)CC1	none
Cc1ccc(O)c(/C=C2/C(=O)NN(c3cccc(Br)c3)C2=O)c1	none
CC(=O)N/N=C(\Cc1nc2ccccc2[nH]1)c1ccccc1	none
O=C(NC(=S)Nc1ccc(Cl)cn1)c1ccccc1[N+](=O)[O-]	none
Nc1cccc(-c2cccc(C(=O)NC3CCN(Cc4ccccc4)CC3)n2)c1	GPR151 ag 5.3 | GPR151 confirm inactive | GPR119 ag inactive
Cc1ccc(-c2nc(C3CCCN3C(=O)CCCC(=O)O)n3ccccc23)cc1 (stereo not drawn)	GPR151 ag 5.5 | GPR151 confirm inactive | GPR119 ag inactive
COc1ccc(S(=O)(=O)N2CCN(CC(=O)c3ccco3)CC2)cc1OC	GPR151 ag 12 | GPR151 confirm inactive | GPR119 ag inactive
COc1ccc2ccccc2c1/C=C(\C#N)c1ccccn1	GPR151 ag 5.2 | GPR151 confirm inactive | GPR119 ag inactive
Cn1c(/C=C/c2ccccc2)c([N+](=O)[O-])c(=O)n(C)c1=O	none
C=CCNC(=O)COc1c(C)cc(Br)cc1C	GPR151 ag 11.8 | GPR151 confirm inactive | GPR119 ag inactive
Cn1c2ccccc2c2nnc(SCC(=O)c3ccccc3)nc21	GPR151 ag 5.5 | GPR151 confirm inactive | GPR119 ag inactive
Cc1ccc(C)c(CN2CCc3nnc(CCNC(=O)COc4ccccc4)n3CC2)c1	GPR151 ag 8.8 | GPR151 confirm inactive | GPR119 ag inactive
O=[N+]([O-])c1cccc(S(=O)(=O)NCc2ccc(F)cc2)c1	GPR151 ag 9.0 | GPR151 confirm inactive | GPR119 ag inactive
CC1=CC(C)(C)N(S(=O)(=O)c2ccc(C)cc2)c2ccc(Cl)cc21	none
COc1ccc(-c2nc(N)c3cc(OC)c(OC)cc3n2)cc1	none
CCOC(=O)C1CCN(S(=O)(=O)c2cc3[nH]c(=O)c(=O)[nH]c3cc2C)CC1	GPR151 ag 5.2 | GPR151 confirm inactive | GPR119 ag inactive
O=C(NCCc1ccc(O)cc1)c1ccc2nc(Nc3ccc(-n4ccnc4)cc3)sc2c1	none
C=CCOC(=O)C1C(c2cccc(Br)c2)c2c([nH][nH]c2=O)CC1(C)O (stereo not drawn)	GPR151 ag 6.0 | GPR151 confirm inactive | GPR119 ag inactive
CCOc1cc(C=C(C(=O)OC)C(=O)OC)ccc1OCc1ccc([N+](=O)[O-])cc1	GPR151 ag 5.2 | GPR151 confirm inactive | GPR119 ag inactive
CCOCCn1c(=NC(=O)CN2C(=O)CCC2=O)sc2cc(Br)ccc21	GPR151 ag 5.8 | GPR151 confirm inactive | GPR119 ag inactive
